Source: PubChem BioAssay (NCATS)
Results filed as inconclusive are left out. Values without a mark were called inactive. Calls follow the shape of the dose curve; as a rule, active = well fitted inhibition curve with a large enough effect; inconclusive = small, poorly fitted or top-dose-only effect, or effect the other way; inactive = flat fitted curve, though single readings scatter.

What follows are compounds tested against ATP-dependent 6-phosphofructokinase (Trypanosoma brucei brucei) (UniProt O15648) (assay: qHTS Assay to Find Inhibitors of T. brucei phosphofructokinase: hit validation (AID 492961;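 also: luminescence reports ADP formed as PFK phosphorylates fructose-6-phosphate with ATP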)). Settings: T. brucei PFK, ADP-Glo luminescence; series mostly up to 51.4 µM; activity change, negative = inhibition: at the top concentration.
Outline: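 Percent activity derived from corrected luminescence, normalized between 0x and 1x enzyme controls, then fitted to concentration-response curves. Conditions: 1.25 nM PFK, 0.1 mM ATP, 0.5 mM F6P, 45 min RT.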
% is scaled to controls: 0 for no effect and ±100 for the full control effect.

ATP-dependent 6-phosphofructokinase (Trypanosoma brucei brucei), sequence (O15648 whole entry, looked up): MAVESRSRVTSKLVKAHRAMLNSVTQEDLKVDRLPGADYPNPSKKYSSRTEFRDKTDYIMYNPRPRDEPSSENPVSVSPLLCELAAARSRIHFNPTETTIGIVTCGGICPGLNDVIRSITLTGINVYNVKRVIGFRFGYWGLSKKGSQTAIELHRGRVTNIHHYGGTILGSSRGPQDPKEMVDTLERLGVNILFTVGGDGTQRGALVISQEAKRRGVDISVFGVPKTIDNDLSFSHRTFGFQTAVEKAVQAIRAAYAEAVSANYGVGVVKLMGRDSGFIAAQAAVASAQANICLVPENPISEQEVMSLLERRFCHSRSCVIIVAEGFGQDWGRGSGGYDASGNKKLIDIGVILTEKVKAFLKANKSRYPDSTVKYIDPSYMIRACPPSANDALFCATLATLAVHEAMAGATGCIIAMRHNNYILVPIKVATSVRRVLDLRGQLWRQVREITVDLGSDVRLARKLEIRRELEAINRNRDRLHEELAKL

Row | Structure (SMILES) | activity change, negative = inhibition
1 | O=P(O)(O)C(O)(Cc1cccnc1)P(=O)(O)O | -3.22%
2 | COc1cc([C@@H]2c3cc4c(cc3[C@H](O)[C@H]3COC(=O)[C@H]23)OCO4)cc(OC)c1OC | 4.04%
3 | CCOCC(O)COc1ccc(NC(=O)CC[S+](C)C)cc1 (configuration not stated) | 2.71%
4 | CN(C)CCc1c[nH]c2ccc(CS(=O)(=O)N3CCCC3)cc12 | -7.42%
5 | CNC1CCCN(c2c(F)cc3c(=O)c(C(=O)O)cn(C4CC4)c3c2OC)C1 (configuration not stated) | -2.25%
6 | COC(=O)Nc1nc2ccc(C(=O)c3ccccc3)cc2[nH]1 | 7.68% [at 24.3 µM]
7 | CCCc1cc(C(N)=S)ccn1 | -6.61%
8 | CCN(C)C(=O)Oc1cccc([C@H](C)N(C)C)c1 | 0%
9 | CCn1cc(C(=O)O)c(=O)c2cc(F)c(N3CCN(C)CC3)cc21 | -6.49%
10 | CNNCc1ccc(C(=O)NC(C)C)cc1 | 0%
11 | CCCc1nc(C)c2c(=O)[nH]c(-c3cc(S(=O)(=O)N4CCN(CC)CC4)ccc3OCC)nn12 | 1.67%
12 | C[C@@H](NCCCc1cccc(C(F)(F)F)c1)c1cccc2ccccc12 | -3.59%
